# Source: PubChem
# Rows were chosen to be rich in hits. Some 6.1% of all compounds tested hit in one or more screens of this group.
# D1 antagonist – antagonists of human D1 dopamine receptor. AID 504652. actives 3.2% (n = 360,000). activity change, negative = inhibition, % at 10 µM. HEK293 TREx D1 cells, calcium flux, dopamine EC80; stronger effect = lower value. P21728; in the data active = activity change below about -30%; also: % is scaled to controls: 0 for no effect and ±100 for the full control effect
#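 Cells carrying a force-coupled, tetracycline-inducible human D1 receptor report calcium flux. Each well gets a 10 s baseline, compound with 180 s monitoring, then an EC80 dopamine stimulus with a second 180 s kinetic read.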
# D1 ag – agonists of human D1 dopamine receptor | HEK293 T-REx D1 cells, calcium flux, agonist mode | P21728 | actives 1% (n = 360,000) | AID 504660 | activation, % at 2 µM; in the data active = activation above about 30%; also: 0% is about no effect
#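 Agonism was scored from calcium flux recorded over 180 s (1 read/s) after pintool compound addition, following a 10-cycle baseline. Cells were inducible force-coupled HEK293 TREx D1, plated overnight at 30 C and loaded with no-wash calcium dye.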
# D1 PAM – potentiators of human D1 dopamine receptor; P21728; HEK293 TREx D1 cells, calcium flux, dopamine EC20 potentiation; potentiation, % at 10 µM; actives 0.036% (n = 360,000); in the data active = potentiation above about 30%; also: 0% is about no effect
# D3 antag – blocks the human D3 dopamine receptor | actives 2.5% (n = 360,000) | AID 652054 | max response, negative = inhibition, % | D3R cells, DiscoveRx beta-arrestin luminescence, antagonist mode; stronger effect = lower value | P35462; in the data active = max response below about -50%; inconclusive = no clear call, values can overlap the other calls; also: % is scaled to controls: 0 for no effect and ±100 for the full control effect
# Target sequence (P35462 whole entry, looked up): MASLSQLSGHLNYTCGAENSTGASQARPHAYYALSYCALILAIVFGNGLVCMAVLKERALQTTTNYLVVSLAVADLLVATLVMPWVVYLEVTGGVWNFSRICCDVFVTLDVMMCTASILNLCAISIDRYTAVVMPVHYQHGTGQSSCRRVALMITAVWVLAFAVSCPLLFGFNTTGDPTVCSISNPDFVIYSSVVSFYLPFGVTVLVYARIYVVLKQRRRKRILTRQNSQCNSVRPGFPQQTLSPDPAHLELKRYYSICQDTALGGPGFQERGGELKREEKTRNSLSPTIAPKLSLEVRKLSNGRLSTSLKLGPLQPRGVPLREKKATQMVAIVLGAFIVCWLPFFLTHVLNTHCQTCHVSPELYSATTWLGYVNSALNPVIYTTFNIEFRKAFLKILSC
#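 Cells plated overnight at 1500 cells/well, then exposed to library compounds with dopamine controls for 90 minutes at 37 degrees C. DiscoveRx reagent added for 30–60 minutes at room temperature; luminescence read, quantitative HTS format.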
# DRD3 agonist – D3 dopamine receptor (human) agonism; P35462; D3R DiscoveRx beta-arrestin cells, luminescence, 90 min; max activation, %; actives 0.58% (n = 410,000); in the data active = max activation above about 30%; also: 0% is about no effect
#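 Cells at 1500/well, incubated overnight, then treated with pinned compounds (dopamine as control) for 90 min at 37 degrees C. DiscoveRx reagent added for 30 - 60 minutes at room temperature; luminescence read.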
# * = called active by the depositor; ? = inconclusive; . = not tested or not shown.
SMILES,D1 antagonist,D1 ag,D1 PAM,D3 antag,DRD3 agonist
Cc1ccc(-n2c(SCc3nc(-c4ccccc4C)no3)nnc2-c2ccncc2)cc1C,-34*,13,-1,.,1
CC(C)C[C@@H](CSc1ccc(Br)cc1)N1CCN(C)CCC1=O,22,10,2,1,-15
N#Cc1nc(NCC(F)F)c2ncn(-c3cc(F)cc(F)c3)c2n1,-18,1,2,.,.
Cc1nn2c(-c3ccco3)ccnc2c1-c1ccc(Cl)cc1,20,0,-3,.,5
COc1ccc(C2=C(Nc3ccccc3)c3ccccc3C2=O)cc1,-35*,4,-3,-25,15
Cc1ccc(CNC(=O)c2c(-c3ccccc3Cl)noc2C)o1,15,0,0,.,-13
CCOC(=O)C1CCCN(Cc2nc(N)nc(Nc3ccccc3)n2)C1 (stereo unspecified),15,-4,2,-60*,-23
Cc1cccc(NS(=O)(=O)c2ccc3c(c2)CCN3C(=O)C2CCC2)c1,-25,9,0,.,3
CCc1ccc(CNC(=O)c2cnc3sc(N4CCCCC4)nn3c2=O)cc1,20,2,-1,.,-18
COc1ccccc1NC(=O)N(Cc1cccs1)Cc1cc2cc3c(cc2[nH]c1=O)OCO3,-34*,2,-13,28,1
O=C(NC(c1ccccc1)c1ccc2ccccc2n1)C1CCN(Cc2ccc(Oc3ccccc3)cc2)CC1 (stereo unspecified),.,.,.,?,-16
CCNC(=S)N1CCN(c2nc(-c3cccc(OC)c3)cs2)CC1,-30*,7,-6,3,14
Cc1ccc(S(=O)(=O)N2CCOCC2)cc1NC(=O)COC(=O)CCn1c(C)csc1=O,-4,5,-1,-18,-1
Cc1cccc(OCCC(=O)NCC(c2ccccc2)N(C)C)c1 (stereo unspecified),4,3,-2,-60*,-5
Cc1cccc(N=C2C(=O)Nc3c(Cl)cccc32)c1,0,0,-6,-30,-19
CCOC(=O)c1c(NC(C)=O)sc2c1CCC(C=NCCCN(CC)CC)=C2Sc1ccccc1,.,.,.,-66*,2
Cc1ccc(S(=O)(=O)NCCC(c2ccccc2)c2ccco2)cc1 (stereo unspecified),-6,6,-6,-2,-3
C=CCn1c(SCc2ccc(C(=O)O)cc2)nc2sc(C)c(C)c2c1=O,-20,1,-1,2,-8
CC(CCc1ccccc1)NC(=O)CSc1n[nH]c(-c2ccccc2)n1 (stereo unspecified),-13,4,-3,.,7
CC1Cn2c(C(=O)NCCc3ccc(Cl)cc3)cc3cccc(c32)S1 (stereo unspecified),-2,5,-1,.,6
O=C(CCc1nc2ccccc2c(=O)[nH]1)NCc1ccccn1,-30*,1,-15,-10,-5
COc1ccc(NC(=O)Cn2c(=O)n(-c3ccc(Cl)cc3)c(=O)c3c(C)c(C(=O)N(C)C)sc32)cc1Cl,-1,5,-1,.,1
Cc1ccc(Cl)cc1-c1cc(C(=O)NCc2ccccc2)[nH]n1,.,.,.,-51*,-14
O=S(=O)(c1cnc[nH]1)N1CCCCCC1,-45*,0,-3,6,-3
COc1cccc(OCC(O)CN2CCC(Cc3ccccc3)CC2)c1 (stereo unspecified),-31*,20,-6,-13,-9
SMILES,D1 antagonist,D1 ag,D1 PAM,D3 antag,DRD3 agonist
COc1ccc(CC(=O)NCC2COc3ccccc3O2)cc1 (stereo unspecified),-6,1,7,0,2
Cc1nn(C)c2c1c(C(F)(F)F)cc(=O)n2Cc1ccc(Br)cc1F,-2,4,3,.,12
COc1ccc(CN2CC[C@H]3C=CCc4cccc(c43)C2)cc1,.,3,-7,-103*,-34
Cc1ccc2sc(N(Cc3cccnc3)C(=O)CCOc3ccccc3)nc2c1C,.,2,-1,.,3
Cc1cc(NC(=O)CCNS(=O)(=O)c2cc(Br)cnc2N)ccc1Br,-4,2,0,-51*,-4
CCC1=NN(C(=O)C(=O)Nc2ccccc2OC)C(O)(C(F)(F)F)C1 (stereo unspecified),5,-3,-2,21,-21
Cc1ccc(NC(=O)CSc2nnc(-c3ccco3)c(-c3ccco3)n2)cc1,-9,-1,2,-60*,-1
CCSc1ncc(Cl)c(C(=O)N2CCN(c3ccccc3OC)CC2)n1,5,0,0,.,3
COc1ccc(C(=O)Cn2c(C)nc([N+](=O)[O-])c2Br)cc1,-2,11,-2,-56*,-25
COc1ccc(C[C@H]2CN3C(=NC[C@@H]3C(C)C)N2CCNC(=O)CCC2CCCCC2)cc1,-10,-4,-3,?,-64
COc1cc(OC)cc(-n2c(=O)c3ccccc3n(Cc3ccccc3C#N)c2=O)c1,3,2,0,.,-10
Cc1cccc(N2CCN(S(=O)(=O)c3csc(C(N)=O)c3)CC2)c1C,-10,13,-2,.,-6
COc1ccc(CNC(=O)CCC2N=C3c4ccccc4N=C(SCc4cccc(F)c4)N3C2=O)cc1 (stereo unspecified),3,10,3,.,-2
Cc1ccc(Cn2c(=O)c3cccnc3n(Cc3ccc(C)cc3)c2=O)cc1,-30*,0,-7,.,4
O=C(Nc1cccc(Br)c1)c1ccc(CN2CCc3ccccc3C2)cc1,-2,6,-5,-56*,-16
OCC[C@@H]1C[C@H](O)[C@@H](O)[C@@]2(OCc3ccccc32)O1,-13,1,-2,40,20
CCc1ccc(Sc2cc(C(=O)NCCCN3CCC(C)CC3)c3ccccc3n2)cc1,-21,29,0,.,-14
Cc1c(CN2CCC(CO)(Cc3cccc(C(F)(F)F)c3)CC2)c2ccccc2n1C,7,82*,-1,-17,-17
Cc1ccc(C)c(N2CCN(CCCNC(=O)Cn3c(-c4cccs4)cc4ccccc43)CC2)c1,10,-2,4,.,-15
O=C(NCCS(=O)(=O)N1CCN(c2ccc(F)cc2)CC1)c1cccc(C(F)(F)F)c1,-29,2,-3,.,6
CC(=O)Oc1ccc(-c2ccc(C(=O)Nc3cccc(S(=O)(=O)N4CCOCC4)c3)cc2)cc1,-32*,16,-12,2,-1
CCN(CC)c1ccc(NS(=O)(=O)c2ccc(-c3coc(C)n3)cc2)c(C)c1,-34*,0,-6,.,11
NC(=O)CC(NC(=O)Cc1ccc(Cl)cc1)c1ccc(NC2CC3CCC2C3)c([N+](=O)[O-])c1 (stereo unspecified),6,2,1,-63*,-8
CN(C)c1ccc(C(=O)N/N=C/c2cc(Br)cc(Br)c2O)cc1,-13,2,-10,-21,-4
COc1ccccc1-c1nc(C(=O)NCC2CCCO2)cc2c1[nH]c1ccccc12 (stereo unspecified),-10,1,0,27,3
SMILES,D1 antagonist,D1 ag,D1 PAM,D3 antag,DRD3 agonist
CCC(C)(C)NC(=O)C1CCN(S(=O)(=O)c2c(C)noc2/C=C/c2ccc(C)cc2)CC1,-15,3,-2,.,-14
Cc1nc(C)c(C(=O)O)s1,4,0,3,-21,47*
CCn1c(CO)nc2c1c(=O)[nH]c(=O)n2Cc1ccccc1,-2,2,-1,-80*,-33
CNC(=S)N(CCc1c(C)[nH]c2ccc(Cl)cc12)Cc1cccnc1,-25,31*,-10,0,10
CSc1cccc(NC(=S)N(CCCN2CCCC2)Cc2cccs2)c1,-8,11,-7,-64*,-20
COc1cccc(-c2cc(C(F)(F)F)nc(NCCc3ccc(OC)c(OC)c3)n2)c1,-53*,11,0,.,6
